# Experimental data as given in PubChem BioAssay (NCI).
# Compounds without any hit were thinned out: in the full panel of roughly 79,000, 15% have a hit. A number with no mark means an inactive call. The source made the active and inactive calls. Rule as the data show it: active = growth inhibition above about 70%; inactive = the rest.
# Experiments:
# [1] = NCI Yeast Anticancer Drug Screen. Data for the rad52 strain (AID 147);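 also: 0% = growth of vehicle-treated control cultures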; conditions: S. cerevisiae rad52 mutant growth inhibition, active compounds read high
# Summary of the method: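 Vehicle-treated cultures served as the reference for growth inhibition of compound-exposed yeast bearing a DNA repair mutation.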
# [2] = NCI Yeast Anticancer Drug Screen. Data for the wt1 strain (AID 149);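 also: 0% = growth of vehicle-treated wt1 cultures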; conditions: S. cerevisiae wt1 strain (SPY 50644) growth inhibition, active compounds read high
# Summary of the method: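 Yeast wt1 strain exposed to compounds; growth inhibition measured relative to vehicle-treated controls.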
# [3] = NCI Yeast Anticancer Drug Screen. Data for the rad50EPP+ strain (AID 151);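 also: 0% = growth of vehicle-treated control cultures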; conditions: S. cerevisiae rad50 mutant strain, active compounds read high
# Summary of the method: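 In this screen, rad50EPP+ yeast were exposed to compounds. Growth inhibition was scored against vehicle-treated controls.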
# [4] = NCI Yeast Anticancer Drug Screen. Data for the mgt1 strain (AID 153); conditions: S. cerevisiae mgt1 mutant growth inhibition, active compounds read high
# Summary of the method: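 mgt1 strain exposed; growth vs vehicle control recorded as inhibition.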
# [5] = NCI Yeast Anticancer Drug Screen. Data for the rad50 strain (AID 155);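 also: 0% = growth of vehicle-only cultures of the same strain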; conditions: S. cerevisiae rad50 strain growth inhibition, active compounds read high
# Summary of the method: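 Yeast carrying a defined DNA repair defect were exposed to test compounds, and growth was compared with vehicle-treated controls to give percent inhibition.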
# [6] = NCI Yeast Anticancer Drug Screen. Data for the mec2-1 strain (AID 157); conditions: S. cerevisiae mec2-1 strain, active compounds read high
# Summary of the method: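 Vehicle-treated cultures served as reference for growth inhibition of compound-exposed mec2-1 yeast.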
# [7] = NCI Yeast Anticancer Drug Screen. Data for the rad14 strain (AID 159);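 also: 0% = growth of vehicle-treated control cultures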; conditions: S. cerevisiae rad14 strain growth inhibition, active compounds read high
# Summary of the method: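 Yeast cells carrying a defined DNA-repair defect were exposed to compounds, and growth inhibition was calculated relative to vehicle-treated control cultures.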
# [8] = NCI Yeast Anticancer Drug Screen. Data for the sgs1 mgt1 strain (AID 161);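 also: 0% = growth of cultures given vehicle only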; conditions: S. cerevisiae sgs1 mgt1 strain, active compounds read high
# Summary of the method: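 Mutant yeast exposed to compound; growth scored against vehicle-only wells.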
# [9] = NCI Yeast Anticancer Drug Screen. Data for the CLN2oe strain (AID 163);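 also: 0% = growth of vehicle-only control cultures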; conditions: S. cerevisiae CLN2oe strain, active compounds read high
# Summary of the method: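 Inhibition relative to vehicle-treated yeast is reported. Cells: strain with genetic alteration in cell-cycle control, grown with compound.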
# [10] = NCI Yeast Anticancer Drug Screen. Data for the cln2 rad14 strain (AID 165);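 also: 0% = growth equal to vehicle treated cultures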; conditions: S. cerevisiae cln2 rad14 strain, active compounds read high
# Summary of the method: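 Each compound was tested on cln2 rad14 yeast. Inhibition of growth was calculated against vehicle-exposed controls.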
# [11] = NCI Yeast Anticancer Drug Screen. Data for the bub3 strain (AID 167); conditions: S. cerevisiae bub3 mutant strain, active compounds read high
# Summary of the method: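 Compounds were applied to a genetically altered yeast strain carrying a cell-cycle control defect. Growth inhibition was scored against vehicle-treated controls.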
# [12] = NCI Yeast Anticancer Drug Screen. Data for the wt2 strain (AID 169);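 also: 0% = growth of vehicle-treated yeast cultures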; conditions: S. cerevisiae wt2 strain growth inhibition, active compounds read high
# Summary of the method: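 Inhibition of yeast growth was determined after compound treatment, normalised to controls receiving only vehicle.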
# [13] = NCI Yeast Anticancer Drug Screen. Data for the mlh1 strain (AID 171);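 also: 0% = growth of vehicle-treated control cultures of the same strain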; conditions: S. cerevisiae mlh1 strain growth inhibition, active compounds read high
# Summary of the method: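 Vehicle-normalised growth inhibition of a repair- or checkpoint-altered yeast strain following compound treatment.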
# [14] = NCI Yeast Anticancer Drug Screen. Data for the sgs1 strain (AID 173);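 also: 0% = growth of vehicle-only control cultures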; conditions: S. cerevisiae sgs1 mutant, active compounds read high
# Summary of the method: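 Screen format: yeast with repair or checkpoint alterations, compound exposure, growth read relative to vehicle.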
# [15] = NCI Yeast Anticancer Drug Screen. Data for the mlh1 rad18 strain (AID 175); conditions: S. cerevisiae mlh1 rad18 strain growth inhibition, active compounds read high
# Summary of the method: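 Vehicle-treated cultures served as the reference for growth inhibition in a yeast strain carrying DNA damage repair alterations exposed to each compound.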
# [16] = NCI Yeast Anticancer Drug Screen. Data for the rad18 strain (AID 177); conditions: S. cerevisiae rad18 mutant growth inhibition, active compounds read high
# Summary of the method: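 Test articles were incubated with altered yeast defective in DNA damage repair. Results are given as inhibition of growth versus vehicle.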
# [17] = at 5.0 µM (retest, dose inferred, filed as 0.5)
# [18] = at 50.0 µM (retest, dose inferred, filed as 5.0)
compound,measurement,setting,value
CC1CC[C@]2(C(=O)O)CCC3(C)C(=CC(=O)C4[C@@]5(C)CCC(=O)C(C)(C)C5CC[C@]43C)[C@@H]2[C@H]1C (stereo partly drawn),growth inhibition,[1]; at 1.2 µM,29%
same,growth inhibition,[1]; at 3.7 µM,43%
same,growth inhibition,[1]; at 11.0 µM,91% (active)
same,growth inhibition,[1]; at 33.0 µM,98% (active)
same,growth inhibition,[1]; at 100.0 µM,97% (active)
same,growth inhibition,[2]; at 1.2 µM,9%
same,growth inhibition,[2]; at 3.7 µM,20%
same,growth inhibition,[2]; at 11.0 µM,93% (active)
same,growth inhibition,[2]; at 33.0 µM,98% (active)
same,growth inhibition,[2]; at 100.0 µM,97% (active)
same,growth inhibition,[3]; at 1.2 µM,9%
same,growth inhibition,[3]; at 3.7 µM,21%
same,growth inhibition,[3]; at 11.0 µM,28%
same,growth inhibition,[3]; at 33.0 µM,18%
same,growth inhibition,[3]; at 100.0 µM,30%
same,growth inhibition,[4]; at 1.2 µM,4%
same,growth inhibition,[4]; at 3.7 µM,9%
same,growth inhibition,[4]; at 11.0 µM,88% (active)
same,growth inhibition,[4]; at 33.0 µM,97% (active)
same,growth inhibition,[4]; at 100.0 µM,97% (active)
same,growth inhibition,[5]; at 1.2 µM,20%
same,growth inhibition,[5]; at 3.7 µM,46%
same,growth inhibition,[5]; [17],4%
same,growth inhibition,[5]; at 11.0 µM,92% (active)
same,growth inhibition,[5]; at 33.0 µM,98% (active)
same,growth inhibition,[5]; [18],97% (active)
same,growth inhibition,[5]; at 50.0 µM,90.8% (active)
same,growth inhibition,[5]; at 100.0 µM,97% (active)
same,growth inhibition,[6]; at 1.2 µM,-2%
same,growth inhibition,[6]; at 3.7 µM,38%
same,growth inhibition,[6]; [17],26%
same,growth inhibition,[6]; at 11.0 µM,88% (active)
same,growth inhibition,[6]; at 33.0 µM,95% (active)
same,growth inhibition,[6]; [18],97% (active)
same,growth inhibition,[6]; at 50.0 µM,91.5% (active)
same,growth inhibition,[6]; at 100.0 µM,95% (active)
same,growth inhibition,[7]; at 1.2 µM,-19%
same,growth inhibition,[7]; at 3.7 µM,-13%
same,growth inhibition,[7]; at 11.0 µM,77% (active)
same,growth inhibition,[7]; at 33.0 µM,95% (active)
same,growth inhibition,[7]; at 100.0 µM,96% (active)
same,growth inhibition,[8]; [17],7%
same,growth inhibition,[8]; [18],96% (active)
same,growth inhibition,[8]; at 50.0 µM,89.8% (active)
same,growth inhibition,[9]; at 1.2 µM,1%
same,growth inhibition,[9]; at 3.7 µM,37%
same,growth inhibition,[9]; at 11.0 µM,92% (active)
same,growth inhibition,[9]; at 33.0 µM,97% (active)
same,growth inhibition,[9]; at 100.0 µM,97% (active)
same,growth inhibition,[10]; [17],65%
same,growth inhibition,[10]; [18],98% (active)
same,growth inhibition,[10]; at 50.0 µM,90.7% (active)
same,growth inhibition,[11]; at 1.2 µM,12%
same,growth inhibition,[11]; at 3.7 µM,29%
same,growth inhibition,[11]; [17],58%
same,growth inhibition,[11]; at 11.0 µM,88% (active)
same,growth inhibition,[11]; at 33.0 µM,96% (active)
same,growth inhibition,[11]; [18],97% (active)
same,growth inhibition,[11]; at 50.0 µM,91.7% (active)
same,growth inhibition,[11]; at 100.0 µM,96% (active)
same,growth inhibition,[12]; at 1.2 µM,12%
same,growth inhibition,[12]; at 3.7 µM,13%
same,growth inhibition,[12]; at 11.0 µM,88% (active)
same,growth inhibition,[12]; at 33.0 µM,98% (active)
same,growth inhibition,[12]; at 100.0 µM,97% (active)
same,growth inhibition,[13]; at 1.2 µM,14%
same,growth inhibition,[13]; at 3.7 µM,14%
same,growth inhibition,[13]; at 11.0 µM,83% (active)
same,growth inhibition,[13]; at 33.0 µM,96% (active)
same,growth inhibition,[13]; at 100.0 µM,96% (active)
same,growth inhibition,[14]; at 1.2 µM,29%
same,growth inhibition,[14]; at 3.7 µM,30%
same,growth inhibition,[14]; at 11.0 µM,91% (active)
same,growth inhibition,[14]; at 33.0 µM,98% (active)
same,growth inhibition,[14]; at 100.0 µM,97% (active)
same,growth inhibition,[15]; [17],35%
same,growth inhibition,[15]; [18],97% (active)
same,growth inhibition,[15]; at 50.0 µM,90.7% (active)
same,growth inhibition,[16]; at 1.2 µM,15%
same,growth inhibition,[16]; at 3.7 µM,34%
same,growth inhibition,[16]; at 11.0 µM,93% (active)
same,growth inhibition,[16]; at 33.0 µM,97% (active)
same,growth inhibition,[16]; at 100.0 µM,97% (active)
CN(C)C=NC1CCC(C(C)(C)C)CC1 (stereo not drawn),growth inhibition,[1]; at 1.2 µM,-5%
same,growth inhibition,[1]; at 3.7 µM,7%
same,growth inhibition,[1]; at 11.0 µM,34%
same,growth inhibition,[1]; at 33.0 µM,74% (active)
same,growth inhibition,[1]; at 100.0 µM,99% (active)
same,growth inhibition,[2]; at 1.2 µM,-4%
same,growth inhibition,[2]; at 3.7 µM,-5%
same,growth inhibition,[2]; at 11.0 µM,-1%
same,growth inhibition,[2]; at 33.0 µM,51%
same,growth inhibition,[2]; at 100.0 µM,97% (active)
same,growth inhibition,[3]; at 1.2 µM,-2%
same,growth inhibition,[3]; at 3.7 µM,5%
same,growth inhibition,[3]; at 11.0 µM,10%
same,growth inhibition,[3]; at 33.0 µM,30%
same,growth inhibition,[3]; at 100.0 µM,73% (active)
same,growth inhibition,[4]; at 1.2 µM,-1%
same,growth inhibition,[4]; at 3.7 µM,-1%
same,growth inhibition,[4]; at 11.0 µM,45%
same,growth inhibition,[4]; at 33.0 µM,97% (active)
same,growth inhibition,[4]; at 100.0 µM,99% (active)
same,growth inhibition,[5]; at 1.2 µM,-3%
same,growth inhibition,[5]; at 3.7 µM,-1%
same,growth inhibition,[5]; [17],28%
same,growth inhibition,[5]; at 11.0 µM,59%
same,growth inhibition,[5]; at 33.0 µM,97% (active)
same,growth inhibition,[5]; [18],97% (active)
same,growth inhibition,[5]; at 50.0 µM,98.8% (active)
same,growth inhibition,[5]; at 100.0 µM,99% (active)
same,growth inhibition,[6]; at 1.2 µM,2%
same,growth inhibition,[6]; at 3.7 µM,0%
same,growth inhibition,[6]; [17],-24%
same,growth inhibition,[6]; at 11.0 µM,10%
same,growth inhibition,[6]; at 33.0 µM,73% (active)
same,growth inhibition,[6]; [18],99% (active)
same,growth inhibition,[6]; at 50.0 µM,95.8% (active)
same,growth inhibition,[6]; at 100.0 µM,99% (active)
same,growth inhibition,[7]; at 1.2 µM,-1%
same,growth inhibition,[7]; at 3.7 µM,11%
same,growth inhibition,[7]; at 11.0 µM,75% (active)
same,growth inhibition,[7]; at 33.0 µM,98% (active)
same,growth inhibition,[7]; at 100.0 µM,99% (active)
same,growth inhibition,[8]; [17],14%
same,growth inhibition,[8]; [18],98% (active)
same,growth inhibition,[8]; at 50.0 µM,97.7% (active)
same,growth inhibition,[9]; at 1.2 µM,1%
same,growth inhibition,[9]; at 3.7 µM,9%
same,growth inhibition,[9]; at 11.0 µM,44%
same,growth inhibition,[9]; at 33.0 µM,95% (active)
same,growth inhibition,[9]; at 100.0 µM,99% (active)
same,growth inhibition,[10]; [17],17%
same,growth inhibition,[10]; [18],98% (active)
same,growth inhibition,[10]; at 50.0 µM,98.4% (active)
same,growth inhibition,[11]; at 1.2 µM,-8%
same,growth inhibition,[11]; at 3.7 µM,-2%
same,growth inhibition,[11]; [17],62%
same,growth inhibition,[11]; at 11.0 µM,55%
same,growth inhibition,[11]; at 33.0 µM,94% (active)
same,growth inhibition,[11]; [18],98% (active)
same,growth inhibition,[11]; at 50.0 µM,97.5% (active)
same,growth inhibition,[11]; at 100.0 µM,99% (active)
